One assay deals with T1, Aspartate--tRNA(Asp/Asn) ligase (Mycobacterium tuberculosis (strain ATCC 25618 / H37Rv)) (UniProt P9WFW3).
T1 sequence (whole entry): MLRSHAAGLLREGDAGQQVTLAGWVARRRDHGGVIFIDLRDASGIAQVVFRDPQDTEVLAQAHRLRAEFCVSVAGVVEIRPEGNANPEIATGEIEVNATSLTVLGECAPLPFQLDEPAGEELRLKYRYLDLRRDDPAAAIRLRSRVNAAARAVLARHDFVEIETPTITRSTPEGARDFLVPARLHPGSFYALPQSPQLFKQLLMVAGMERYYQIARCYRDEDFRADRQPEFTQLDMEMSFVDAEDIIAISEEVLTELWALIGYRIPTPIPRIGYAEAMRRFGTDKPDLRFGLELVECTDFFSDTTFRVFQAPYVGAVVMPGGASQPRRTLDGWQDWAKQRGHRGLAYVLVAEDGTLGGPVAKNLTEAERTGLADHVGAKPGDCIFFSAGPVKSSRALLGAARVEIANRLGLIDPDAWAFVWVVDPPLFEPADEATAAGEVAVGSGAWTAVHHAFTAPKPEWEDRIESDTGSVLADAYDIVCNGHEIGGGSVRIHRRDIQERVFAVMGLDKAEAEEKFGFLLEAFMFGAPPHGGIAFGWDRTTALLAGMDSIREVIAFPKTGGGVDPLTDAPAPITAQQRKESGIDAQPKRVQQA
Put plainly: Assay for Asp RNA synthetase-1 from Mycobacterium tuberculosis. The assay is classed as functional. The following applies: 30 µM. The arrangement: scale not given: direction of the effect not stated beside the values.
With `c1cnn(C2CN(Cc3nc(-c4ccsc4)no3)C2)c1`, the Percent Effect is -1.81%. On the same count and under the same terms, with `Cn1cnnc1C1CCCN(C(=O)NCc2cc[nH]n2)C1` (stereo not given) the figure was 4.95%; with `O=C1COc2ccc(C(=O)NS(=O)(=O)c3ccc(F)cc3F)cc2N1`, 0.0843%; with `CC1CCCN(CC(=O)N2CCC(c3ncc4c(n3)CCNC4)CC2)C1` (stereo not given), -2.22%. As to `CCCn1ccc(C(=O)N2CCC(C)CC2)n1`, the Percent Effect is 3.36%. On the same count and under the same terms, with `Cn1cc(Br)c(=O)c(NS(=O)(=O)c2cc(F)ccc2Cl)c1` the figure was -1.26%; with `O=C(CCCc1cn[nH]c1)N1C[C@@H](CN2CCOCC2)[C@@H](CO)C1`, 4.17%. Same read-out and setting: with `CCc1ccccc1-n1cc(O)c(C(=O)N2CCCCC2)n1` the figure was 1.02%. On to `Cc1cc(CN2CCN(C(=O)c3sccc3C3CC3)CC2)on1`, for which the Percent Effect is 0.922%. In the case of `Cc1cc(C)n(-c2cncc(NCCNC(=O)CC3CCCC3)n2)n1`, the Percent Effect is 0.268%. The same measure, in the same setting: with `Cc1cnc2c(S(=O)(=O)NCC3CCS(=O)(=O)C3)cccc2c1` (stereo not given) the figure was 3.04%; with `COc1ccc(F)cc1C(C)NC(=O)Cn1ccc(=O)n(C)c1=O` (stereo not given), 0.602%; with `CC(=O)N(Cc1noc(C)n1)C1CCN(Cc2ccccc2C#N)C1` (stereo not given), 2.26%.

As to `CNC(=O)[C@H]1C[C@H]2OCC[C@H]2N(Cc2cccc3ccccc23)C1`, the Percent Effect turned out to be 0.598%. Same read-out and setting: with `O=C(Nc1nncs1)NC1CCc2ccccc21` (stereo not given) the figure was 1.46%; with `Cc1ccc(-c2cc(CN3CCOC(Cn4cncn4)C3)on2)cc1` (stereo not given), 1.83%; with `O=C1CC2(CCN(CC3CCOC3)CC2)CN1Cc1cc(F)cc(F)c1` (stereo not given), -4.88%.

Turning to `CC(=O)NCC(=O)N1CCC2(CC1)CN(c1cccnc1)C(=O)CO2`, the Percent Effect came to 2.37%.

For the molecule `O=C(NCC(O)c1cccc(F)c1)c1cccnc1O` (stereo not given), the Percent Effect is -2.85%. Still for that read-out and setting: with `CNC(=O)[C@@]12CCO[C@@H]1CCN(S(=O)(=O)c1cccc(C)c1)C2` the figure was -4.6%.

Another assay addresses Shiga toxin 2 (Escherichia coli O157:H7) (UniProt P09385+P09386). Put plainly: E. coli 0.157:H7 Shiga Toxin SOP - stx2 screening assay. The assay is classed as functional. Set-up: scale not given: direction of the effect not stated beside the values. Particulars: 30 µM.
Take `O=C(c1cccn2ccnc12)N1CCCN(c2cccnn2)CC1`: the Percent Effect was determined as 22.9%. As to `CC(=O)c1sc(Nc2ccc(Cl)cn2)nc1C`, the Percent Effect is -4.07%. The same measure, in the same setting: for `Cc1nc(C)n(CC2CCCN2Cc2nc3ccccc3n2C)n1` (stereo not given) the value was 5.05%; for `OC(COc1ccccc1)CN1CCC(c2ccn[nH]2)CC1` (stereo not given), -7.22%. On to `Cc1n[nH]c(C(=O)NCc2ccnc(OCC(F)(F)F)c2)c1Br`, for which the Percent Effect was determined as 9.67%. Same read-out and setting: with `CCC(=O)Nc1ccc(C(C)NC(=O)COCCOC)cc1` (stereo not given) the figure was -16.3%; with `COCCc1noc(CN2CCOC(Cn3nc(C)cc3C)C2)n1` (stereo not given), -7.72%; with `COc1ccc(C(C)=O)c(OCC(=O)NC(C)c2ccc(F)cc2)c1` (stereo not given), -1.68%.

`O=C(N1CCOCC1)[C@@]12CCO[C@@H]1CCN(CCN1CCCCC1)C2`: the Percent Effect is -37.5%.

`Cc1ccc(C(=O)N2CCO[C@H]3[C@@H](OCc4ccccn4)CC[C@@H]32)o1`: the Percent Effect was -6.16%. The same measure, in the same setting: for `O=c1[nH]c2c(c(=O)n1C1CCCCC1)CCC2NCCc1ccccc1` (stereo not given) the value was 3.31%; for `CN(Cc1ccco1)C[C@H]1OC[C@@H]2CCN(Cc3nccs3)C[C@@H]21`, -45.7%; for `COCCN1CCC(NCc2ccc(C#N)cc2)C1` (stereo not given), -49.3%.

For the molecule `COC(=O)C(NC(=O)c1ccco1)c1cc(F)ccc1F` (stereo not given), the Percent Effect stood at 7.37%. Take `Cc1cc(C(C)NC(=O)N2CCC(n3cncn3)CC2)c(C)s1` (stereo not given): the Percent Effect amounted to 6.48%. Still for that read-out and setting: with `O=C1CCCc2nccc(-c3ccccc3)c21` the figure was -14.1%; with `Cc1n[nH]c(C2CN(C(=O)CCc3ccco3)CCO2)n1` (stereo not given), -9.36%. On the same count and under the same terms, for `CC(Oc1ccccc1C(F)(F)F)C(=O)NS(=O)(=O)C(C)C` (stereo not given) the value was 4.69%; for `CCN1C(=O)CCCC12CCCN(C(=O)c1conc1C)C2` (stereo not given), 1.9%. The same measure, in the same setting: for `CN(CCc1cccs1)C1CCCN(Cc2noc(C3CC3)n2)C1` (stereo not given) the value was 16.2%; for `c1cnn(C2CN(Cc3nc(-c4ccsc4)no3)C2)c1`, 23%. With `Cn1cnnc1C1CCCN(C(=O)NCc2cc[nH]n2)C1` (stereo not given), the Percent Effect turned out to be 12.3%. Same read-out and setting: with `O=C1COc2ccc(C(=O)NS(=O)(=O)c3ccc(F)cc3F)cc2N1` the figure was 17.8%; with `CC1CCCN(CC(=O)N2CCC(c3ncc4c(n3)CCNC4)CC2)C1` (stereo not given), -1.44%. In the case of `CCCn1ccc(C(=O)N2CCC(C)CC2)n1`, the Percent Effect was -27.6%.

On to `Cn1cc(Br)c(=O)c(NS(=O)(=O)c2cc(F)ccc2Cl)c1`, for which the Percent Effect came to 16.3%.

Take `O=C(CCCc1cn[nH]c1)N1C[C@@H](CN2CCOCC2)[C@@H](CO)C1`: the Percent Effect is -29.7%. The same measure, in the same setting: for `CCc1ccccc1-n1cc(O)c(C(=O)N2CCCCC2)n1` the value was 31%; for `Cc1cc(CN2CCN(C(=O)c3sccc3C3CC3)CC2)on1`, 27%; for `Cc1cc(C)n(-c2cncc(NCCNC(=O)CC3CCCC3)n2)n1`, -15.9%.

Take `Cc1cnc2c(S(=O)(=O)NCC3CCS(=O)(=O)C3)cccc2c1` (stereo not given): the Percent Effect is -5.77%. Turning to `COc1ccc(F)cc1C(C)NC(=O)Cn1ccc(=O)n(C)c1=O` (stereo not given), the Percent Effect was -12.8%.

On to `CC(=O)N(Cc1noc(C)n1)C1CCN(Cc2ccccc2C#N)C1` (stereo not given), for which the Percent Effect is -3.66%.

On to `CNC(=O)[C@H]1C[C@H]2OCC[C@H]2N(Cc2cccc3ccccc23)C1`, for which the Percent Effect was -15.6%.

`O=C(Nc1nncs1)NC1CCc2ccccc21` (stereo not given): the Percent Effect was -33.6%. On the same count and under the same terms, with `Cc1ccc(-c2cc(CN3CCOC(Cn4cncn4)C3)on2)cc1` (stereo not given) the figure was -14%. Same read-out and setting: for `O=C1CC2(CCN(CC3CCOC3)CC2)CN1Cc1cc(F)cc(F)c1` (stereo not given) the value was 2.13%; for `CC(=O)NCC(=O)N1CCC2(CC1)CN(c1cccnc1)C(=O)CO2`, -4.09%.

As for `O=C(NCC(O)c1cccc(F)c1)c1cccnc1O` (stereo not given), the Percent Effect was -19%. The same measure, in the same setting: for `CNC(=O)[C@@]12CCO[C@@H]1CCN(S(=O)(=O)c1cccc(C)c1)C2` the value was 9.63%.

Values taken from ChEMBL document CHEMBL3988442, “University of Dundee, Small-Polar-MMV Screening Library” (2021).
